The source of these data is PubChem BioAssay.

Assay [1] in a line: E. coli DRC41 culture turbidity changes, primary screen, E. coli filamentation inducer project, strain DRC41, OD650, 48 h (AID 1152).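 Further: E. coli MC1000 strain DRC41 lacking acrAB efflux pump and sulA.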 As to conditions: E. coli DRC41 (acrAB sulA), higher = more signal, called active from +8 up or from −8 down.
Assay [2] in a line: small-molecule binders of probe aLefty1, primary screen, biochemical, small-molecule microarray, 635/667 nm fluorescence (AID 1153).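 Further: score merges spot fluorescence with signal-to-noise ratio from the scanned slide images.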 As to conditions: higher = more signal.
Assay [3] is described as follows: PSAC antagonists in infected red cells, primary screen, cell-based, P. falciparum Indochina, OD700, 1 h (AID 1154). As to conditions: P. falciparum Indochina infected RBC osmotic lysis, higher = more signal, called active from +8 up or from −8 down.
The nature of assay [4]: PSAC antagonists in infected red cells, primary screen, cell-based, P. falciparum Indochina, OD700, 2 h (AID 1155).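 Further: lysis reports solute entry through the parasite surface anion channel PSAC; channel blockers reduce lysis of infected cells.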 To be noted: P. falciparum Indochina infected erythrocytes, osmotic lysis OD700; higher = more signal, called active from +8 up or from −8 down.
Assay [5] in a line: osmotic lysis modulators in infected erythrocytes, primary screen, PSAC antagonist project, cell-based, P. falciparum Indochina, OD700, 3 h (AID 1156). To be noted: higher = more signal, called active from +8 up or from −8 down.
Assay [6] is described as follows: PSAC antagonists in infected red cells, primary screen, cell-based, P. falciparum Indochina, OD700, 18 h (AID 1157). To be noted: P. falciparum Indochina infected erythrocytes, osmotic lysis OD700, 18 h; higher = more signal, called active from +8 up or from −8 down.
Assay [7] in a line: modulators of S6 phosphorylation in cells, primary screen, cell-based, A549, cytoblot, luminescence, serum-stimulated (AID 1158).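 Further: serum-stimulated A549 lung adenocarcinoma cells; signal is phosphorylated S6 detected by cytoblot immunostaining with HRP secondary.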 To be noted: A549 phospho-S6 cytoblot, 5 h, higher = more signal.
The target of assay [8] is NADPH oxidase 2 (Homo sapiens) (UniProt P04839). Briefly: NOX2-dependent H2O2 signal modulators, primary screen, NOX inhibitor project, cell-based, HEK293-NOX2, PMA-stimulated, Amplex Red fluorescence (AID 1159). Further: test concentration not given here. To be noted: 45 min, higher = more signal, called active from +8 up or from −8 down.
Assay [9] concerns the target NADPH oxidase 4 (Homo sapiens) (UniProt Q9NPH5). Briefly: NOX4-dependent H2O2 signal modulators, primary screen, NOX inhibitor project, cell-based, HEK293-NOX4, tetracycline-induced, Amplex Red fluorescence (AID 1160). To be noted: 45 min, higher = more signal, called active from +8 up or from −8 down.
Assay [10] deals with NADPH oxidase 5 (Homo sapiens) (UniProt Q96PH1). The assay can be described thus: NOX5-dependent H2O2 signal modulators, primary screen, NOX inhibitor project, cell-based, HEK293-NOX5, Amplex Red fluorescence (AID 1161). As to conditions: HEK293-NOX5, ionomycin, 45 min, higher = more signal.
Assay [11] in a line: A549 cell viability effects, profiling panel, calcein-AM fluorescence, 48 h, basal (AID 1162). Further: test concentration not given here. To be noted: higher = more signal.
Assay [12] is described as follows: adipocyte viability effects, profiling panel, cell-based, 3T3-L1 adipocytes, calcein-AM fluorescence, 48 h, basal (AID 1163). Further: test concentration not given here. As to conditions: 3T3-L1 adipocytes viability, higher = more signal.
The nature of assay [13]: HepG2 cell viability effects, profiling panel, calcein-AM fluorescence, 48 h, basal (AID 1164). Further: test concentration not given here. To be noted: higher = more signal.
Assay [14] can be described thus: MM1S cell viability effects, profiling panel, calcein-AM fluorescence, 48 h, basal (AID 1165).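 Further: viability of MM1S multiple myeloma cells under basal unstimulated conditions; test concentration not given here.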 As to conditions: higher = more signal.
Assay [15] in a line: basal RPMI8226 viability, no added stimulus, profiling panel, cell-based, calcein-AM fluorescence, 48 h, PK04 Diversity Set (AID 1166).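 Further: cells grown under basal conditions without added stimulus; test concentration not given here.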 As to conditions: RPMI8226 myeloma viability, higher = more signal.
Assay [16] in a line: basal HepG2 mitochondrial membrane potential changes, profiling panel, cell-based, JC-1 fluorescence, 24 h, 100 nL compound (AID 1167). Further: test concentration not given here. As to conditions: higher = more signal.
Assay [17] in a line: basal 3T3-L1 adipocyte mitochondrial potential changes, profiling panel, cell-based, JC-1 fluorescence, 3T3-L1 adipocytes, 24 h, 100 nL compound (AID 1168). Further: test concentration not given here. To be noted: JC-1 mitochondrial fluorescence, higher = more signal, called active from +8 up or from −8 down.
A short description of assay [18]: basal RPMI8226 mitochondrial membrane potential changes, profiling panel, cell-based, JC-1 fluorescence, 24 h, 100 nL compound (AID 1169). Further: test concentration not given here. As to conditions: RPMI8226 myeloma, JC-1 mitochondrial potential fluorescence, higher = more signal.
Assay [19] in a line: basal MM1S mitochondrial membrane potential changes, profiling panel, cell-based, JC-1 fluorescence, 24 h, 100 nL compound (AID 1170). Further: test concentration not given here. To be noted: higher = more signal.
Assay [20] can be described thus: A549 lung cancer cell viability effects, profiling panel, resazurin fluorescence, 24 h, PK04 Diversity Set (AID 1171). Further: test concentration not given here. To be noted: higher = more signal, called active from +8 up or from −8 down. Background: Alamar Blue is a resazurin reagent that responds to reducing activity.

Calls of active or inactive are those of the source.

Chain of NADPH oxidase 4 (Homo sapiens) (Q9NPH5 whole entry, looked up): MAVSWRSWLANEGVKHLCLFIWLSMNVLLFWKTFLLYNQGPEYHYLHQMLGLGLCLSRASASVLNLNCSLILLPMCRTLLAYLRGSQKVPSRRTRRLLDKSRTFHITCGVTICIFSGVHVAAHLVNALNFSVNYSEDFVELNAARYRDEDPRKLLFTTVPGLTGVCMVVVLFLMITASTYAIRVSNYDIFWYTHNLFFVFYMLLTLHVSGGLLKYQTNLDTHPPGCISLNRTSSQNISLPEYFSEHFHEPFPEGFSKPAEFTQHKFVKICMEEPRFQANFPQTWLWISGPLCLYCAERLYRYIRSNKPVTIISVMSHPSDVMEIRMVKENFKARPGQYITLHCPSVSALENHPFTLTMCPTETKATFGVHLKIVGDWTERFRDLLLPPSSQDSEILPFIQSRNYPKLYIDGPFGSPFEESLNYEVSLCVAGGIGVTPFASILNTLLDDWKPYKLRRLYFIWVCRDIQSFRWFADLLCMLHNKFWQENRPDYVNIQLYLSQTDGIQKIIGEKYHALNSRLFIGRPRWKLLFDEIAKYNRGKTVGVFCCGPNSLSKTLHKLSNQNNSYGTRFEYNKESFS
Chain of NADPH oxidase 5 (Homo sapiens) (Q96PH1 whole entry, looked up): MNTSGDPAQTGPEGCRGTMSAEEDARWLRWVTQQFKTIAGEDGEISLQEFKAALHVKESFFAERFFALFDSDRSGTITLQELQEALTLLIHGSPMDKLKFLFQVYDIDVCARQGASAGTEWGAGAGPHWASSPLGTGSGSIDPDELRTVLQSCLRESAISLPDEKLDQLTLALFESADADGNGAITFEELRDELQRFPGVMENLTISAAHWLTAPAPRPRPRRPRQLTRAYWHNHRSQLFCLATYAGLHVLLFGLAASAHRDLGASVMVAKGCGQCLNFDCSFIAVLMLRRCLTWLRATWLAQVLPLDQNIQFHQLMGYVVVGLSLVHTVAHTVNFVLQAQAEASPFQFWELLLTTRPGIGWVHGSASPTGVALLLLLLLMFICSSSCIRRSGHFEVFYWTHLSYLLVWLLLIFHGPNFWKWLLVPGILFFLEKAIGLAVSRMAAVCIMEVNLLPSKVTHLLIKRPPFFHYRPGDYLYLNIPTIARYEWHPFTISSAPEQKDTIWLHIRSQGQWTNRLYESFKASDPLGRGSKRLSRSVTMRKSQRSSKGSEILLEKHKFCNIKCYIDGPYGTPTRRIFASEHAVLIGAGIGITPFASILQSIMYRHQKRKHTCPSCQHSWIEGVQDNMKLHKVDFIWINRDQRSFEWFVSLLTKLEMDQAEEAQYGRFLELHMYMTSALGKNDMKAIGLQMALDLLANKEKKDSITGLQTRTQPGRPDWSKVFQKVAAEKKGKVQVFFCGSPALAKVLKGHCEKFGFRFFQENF
Chain of NADPH oxidase 2 (Homo sapiens) (P04839 whole entry, looked up): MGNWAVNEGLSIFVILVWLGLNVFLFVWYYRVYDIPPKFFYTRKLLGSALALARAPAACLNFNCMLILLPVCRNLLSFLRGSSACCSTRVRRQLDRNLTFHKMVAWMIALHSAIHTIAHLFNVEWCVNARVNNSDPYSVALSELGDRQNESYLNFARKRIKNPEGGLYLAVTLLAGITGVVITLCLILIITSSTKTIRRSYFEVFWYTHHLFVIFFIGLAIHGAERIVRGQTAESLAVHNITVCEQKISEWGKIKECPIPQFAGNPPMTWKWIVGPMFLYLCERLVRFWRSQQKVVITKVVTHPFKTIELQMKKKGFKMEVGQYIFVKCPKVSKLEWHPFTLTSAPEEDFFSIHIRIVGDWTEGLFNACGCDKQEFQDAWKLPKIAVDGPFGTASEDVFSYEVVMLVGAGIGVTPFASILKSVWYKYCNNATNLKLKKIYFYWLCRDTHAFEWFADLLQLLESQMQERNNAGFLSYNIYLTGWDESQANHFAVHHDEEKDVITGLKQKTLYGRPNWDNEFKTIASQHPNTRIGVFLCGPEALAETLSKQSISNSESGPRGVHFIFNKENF

For `CN1C2C=C(CCCO)C(C3C(=O)N(C(N)=O)C(=O)C32)C1c1ccc(CN2CCCC2)cc1` (stereo not given), the z-score in [1] is 0.0489 (inactive); in assay [3] it was 0.114 (inactive); in [4] it was 0.229 (inactive); in assay [5] it was -0.695 (inactive); in [6], -0.11 (inactive); in assay [7] it was -0.0852. The z-score in assay [8] was -1.52 (inactive); in assay [9], 0.171 (inactive); in [10], -0.0223; in assay [11] it was -0.814; in assay [12], -0.543; in assay [13], -0.357. The z-score in assay [14] was 0.432; in [15] it was -1.22; in [16], -0.208; in assay [17], -0.655 (inactive); in assay [18] it was 0.234; in assay [19], -0.137. The z-score in assay [20] is 0.0528 (inactive). This molecule showed a composite z-score in assay [2] of -0.189.
`C=C(CCCC)C(=O)CC[C@H](OC(C)=O)c1cccc(OCCO)c1`: the z-score was 0.648 (inactive) in [1]; 5.27 (inactive) in [3]; -1.77 (inactive) in assay [4]; 1.57 (inactive) in assay [5]; -1.85 (inactive) in assay [6]; 0.73 in assay [7]. Further, the z-score in assay [8] is -1.94 (inactive); in [9] it was -0.766 (inactive); in assay [10], -2.8; in [11], -0.0802; in assay [12], 1.62; in assay [13], -0.889. Also, the z-score in [14] is -1.12; in assay [15], -1.18; in [16], -0.525; in assay [17] it was 0.906 (inactive); in [18] it was 0.139; in [19] it was -0.964. In addition, the z-score in assay [20] is -0.252 (inactive). The composite z-score in assay [2] was -0.263.
On to `Cc1ccc(S[C@]2(C(=O)NCCN3CCOCC3)CC(=O)N(Cc3ccccc3)[C@@H]2c2ccc(CO)cc2I)cc1`, for which the z-score in assay [1] was 0.434 (inactive); in assay [3] it was 8.54 (active); in [4] it was 0.37 (inactive); in [5], 1.13 (inactive); in assay [6], -1.19 (inactive); in [7] it was 2.42. The z-score in assay [8] is 1.99 (inactive); in assay [9], -2.89 (inactive); in assay [10], 0.422; in [11] it was -0.242; in assay [12], 1.1; in assay [13], -0.705. In addition, the z-score in [14] was -2.08; in assay [15], -2.5; in assay [16], 0.119; in assay [17] it was -0.688 (inactive); in [18], -0.383; in [19], -2.44. Besides, the z-score in [20] was 0.394 (inactive). Besides, the composite z-score in assay [2] worked out at 0.0752.
Regarding `COc1ccc(C(O)C2C=CC3C(=O)N(c4ccccc4)C(=O)C3N2Nc2ccccc2F)cc1OCc1ccccc1` (stereo not given), the z-score in [1] is -1 (inactive); in [3] it was 9.5 (active); in assay [4], 2.5 (inactive); in assay [5], 0.361 (inactive); in assay [6] it was 1.17 (inactive); in assay [7] it was -1.12. In addition, the z-score in assay [8] is -1.18 (inactive); in [9], -2.79 (inactive); in [10], -1.17; in assay [11], -0.0678; in [12] it was -1.77; in assay [13] it was -0.561. Also, the z-score is 0.0664 in assay [14]; -0.43 in [15]; -1.51 in [16]; -0.838 (inactive) in assay [17]; -0.75 in [18]; -0.909 in assay [19]. Further, the z-score in [20] is -0.179 (inactive). The molecule further had a composite z-score in [2] of 0.5.
With `COCCOC(=O)N1C(=O)[C@@]2(c3cc(C#Cc4ccc(OC)cc4)ccc31)[C@H](c1ccccc1OCCO)N1[C@H](c3ccccc3)[C@H](c3ccccc3)OC(=O)[C@H]1[C@@H]2C(=O)N1CCN(c2ncccn2)CC1`, the z-score in assay [1] is 0.148 (inactive); in assay [3], 3.79 (inactive); in assay [4] it was 3.04 (inactive); in assay [5], 1.3 (inactive); in assay [6] it was 1.76 (inactive); in assay [7], -0.133. Moreover, the z-score in [8] is 0.978 (inactive); in [9] it was -0.00787 (inactive); in assay [10] it was 0.882; in [11], 0.204; in assay [12] it was -0.226; in assay [13], 0.348. Besides, the z-score in assay [14] was -0.653; in [15] it was 0.149; in assay [16] it was 0.356; in assay [17], 2.41 (inactive); in [18], -0.72; in [19], -1.37. Besides, in assay [20], the z-score is -0.692 (inactive). For the same molecule, the composite z-score in assay [2] was determined as 0.118.
Turning to `C=CCOC(=O)[C@H]1[C@@H]2C(=O)O[C@@H](c3ccccc3)[C@@H](c3ccccc3)N2[C@@H](c2ccc(OCCOC(=O)[C@@H]3C[C@@H]4C(=O)N[C@@H](CCCC[N+](C)(C)C)C(=O)N4[C@@H]3c3ccc(O)cc3)cc2)[C@]12C(=O)Nc1ccccc12`, the z-score was 0.443 (inactive) in assay [1]; -0.906 (inactive) in assay [3]; -0.689 (inactive) in assay [4]; 4.3 (inactive) in assay [5]; -1.58 (inactive) in assay [6]; 1.28 in [7]. In addition, the z-score was 2.42 (inactive) in assay [8]; 0.568 (inactive) in [9]; 1.41 in [10]; 1.23 in [11]; 1.53 in [12]; -0.265 in assay [13]. Further, the z-score in assay [14] is -1.07; in assay [15], 0.95; in [16] it was -1.37; in assay [17] it was 0.396 (inactive); in assay [18], -0.923; in [19], -0.504. In assay [20], the z-score is 1.19 (inactive). In assay [2], this molecule showed a composite z-score of 0.0104.
Regarding `CCOC(=O)C[C@H]1[C@H](OC(=O)Cc2ccc3c(c2)OCO3)[C@@H](NC(=O)c2ccc(-c3ccccc3)cc2)c2cc(OCCCO)ccc2N1C(=O)c1ccc2ccccc2n1`, the z-score is 1.55 (inactive) in assay [1]; 8.44 (active) in assay [3]; 0.67 (inactive) in assay [4]; -0.352 (inactive) in assay [5]; -0.258 (inactive) in assay [6]; 2.85 in [7]. Moreover, the z-score in assay [8] is -2.09 (inactive); in assay [9] it was -1.28 (inactive); in assay [10] it was -1.21; in assay [11], 1.8; in assay [12], 2.75; in assay [13], 1.65. For the same molecule, the z-score in assay [14] is 0.218; in assay [15], -0.472; in assay [16] it was 2.72; in assay [17], 0.61 (inactive); in assay [18], -0.233; in [19] it was -0.903. Further, in assay [20], the z-score is 0.562 (inactive). For the same molecule, the composite z-score in assay [2] was -0.0536.
As for `O=C1C[C@]2(c3ccc([N+](=O)[O-])cc3)C(=O)N(CCN3CCOCC3)c3cc(CO)ccc3[C@H]2N1C1CCCCC1`, the z-score in assay [1] was 0.918 (inactive); in assay [3] it was 1.23 (inactive); in [4], -0.837 (inactive); in [5], -0.584 (inactive); in assay [6], -0.507 (inactive); in assay [7], 1.51. Also, the z-score in assay [8] is -0.791 (inactive); in assay [9], -0.0781 (inactive); in [10], 1.18; in assay [11], 0.648; in [12], 0.239; in [13], 1.87. Further, the z-score in assay [14] is -0.121; in assay [15] it was 0.346; in assay [16], 0.756; in [17], 0.155 (inactive); in [18], 0.0691; in assay [19], -0.509. For the same molecule, in [20], the z-score was -1.17 (inactive). Also, the composite z-score in assay [2] was -0.0108.
For the molecule `C=CC[C@]1(C(=O)N2CCCCC2)N=C(c2ccc(OCCCO)cc2)O[C@H]1c1ccccc1`, the z-score in [1] is 0.573 (inactive); in [3], 18.8 (active); in assay [4], 3.99 (inactive); in [5], 1.61 (inactive); in assay [6], 1.11 (inactive); in [7], -0.232. The z-score in [8] was 0.186 (inactive); in assay [9], -0.0137 (inactive); in [10], -1.71; in assay [11] it was 0.396; in [12], 0.0234; in [13], -0.426. Also, the z-score was -2.35 in assay [14]; -1.35 in [15]; 0.53 in assay [16]; -0.0613 (inactive) in assay [17]; -1.16 in [18]; 0.447 in [19]. Moreover, the z-score in assay [20] is 2.72 (inactive). Further, the composite z-score in assay [2] is 0.629.
